# In PubChem BioAssay AID602468 (The Scripps Research Institute Molecular Screening Center, 2012):
# A number with no mark means an inactive call. The rule behind the calls is not given here.
# Test system: MBM
# Assay: cysteine-reactive anti-target inhibition count, late-stage follow-up, selectivity assay for PME-1 inhibitor project, gel-based competitive ABPP, fluorescence, MBM, Neuro-2A (AID 602468)
# Details: MBM or Neuro-2A, in vitro, at 10 µM, stronger effect = lower value
compound,measurement,value
CC[C@@]1(c2ccc(C)cc2)C(=O)N(C(=O)OC(C)C)N1C(=O)OC(C)C,number of anti-targets inhibited,0
